Measurements taken from PubChem BioAssay AID624255 (Broad Institute, 2012).
The whole screen tested about 77,000 compounds, of which about 4,600 (6%) were called active. Inconclusive results (about 1%) are left out. The full list was thinned out, with actives kept by preference. Values without a mark were called inactive.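 The calls were made as follows: active = mean inhibition above about 93%, with at least 55% of replicates each passing it (limit read from the data, passing the limit was not always enough); inconclusive = only one of those two conditions holds; inactive = neither condition holds.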

assay: T. cruzi intracellular proliferation inhibitors, primary screen, cell-based, beta-gal Tulahuen parasites, NIH3T3 host, luminescence (AID 624255); details: T. cruzi beta-gal in NIH3T3, GalScreen luminescence, 90 h; at 8.34 µM; hits give high values

SMILES | inhibition
C/C=C/c1ccc([C@H]2[C@@H](CNC(=O)NC(C)C)N(C(=O)C3CCC3)[C@H]2CO)cc1 | 7.28%
C[C@@H](O)C#Cc1ccc([C@H]2[C@@H](CO)N3CCCCN(CC4CC4)C[C@@H]23)cc1 | 29.6%
O=C(C1CCC1)N1CCCCN2[C@H](CO)[C@H](c3ccc(-c4cccc(F)c4)cc3)[C@@H]2C1 | 99.7% (active)
O=C(C[C@H]1CC[C@H]2[C@@H](COC[C@H](O)CN2CCC(F)(F)F)O1)N1CCC(Cc2ccccc2)CC1 | 65.1%
COc1ccccc1CNC(=O)C[C@@H]1CC[C@H](NC(=O)CN(C)C)[C@@H](CO)O1 | 18.4%
O=C(NC1CCCC1)[C@H]1[C@H](CO)[C@H]2Cn3c(cccc3=O)[C@H]2N1C(=O)NC1CCCC1 | -32.8%
C[C@H](CO)N1C[C@H](C)[C@H](CN(C)C(=O)Nc2ccc(F)cc2)Oc2ncc(-c3cc4ccccc4o3)cc2C1=O | 119% (active)
COc1ccc(NC(=O)Nc2ccc3c(c2)[C@H]2C[C@H](CC(=O)NC4CCCCC4)O[C@H](CO)[C@H]2O3)cc1 | -22.1%
C[C@H](O)C#Cc1ccc([C@@H]2[C@H](CO)N3CCCCN(CC4CC4)C[C@@H]23)cc1 | 8.49%
O=C(Nc1ccc(F)cc1)N[C@H]1CC[C@H](CCn2cc(-c3ccc(F)cc3)nn2)O[C@@H]1CO | -16.9%
C[C@@H]1CN([C@@H](C)CO)C(=O)c2cc(-c3ccc(C#N)cc3)cnc2O[C@H]1CN(C)C(=O)CN(C)C | 30.7%
COc1ccc(CN(C)C[C@H]2OCCCC[C@@H](C)Oc3ccc(NS(C)(=O)=O)cc3C(=O)N([C@@H](C)CO)C[C@H]2C)cc1 | 89.5%
CC(=O)Nc1ccc2c(c1)C(=O)N(C)[C@@H]1CC[C@@H](CC(=O)NCC3CCCCC3)O[C@@H]1CO2 | 8.56%
O=C(C[C@@H]1CC[C@@H](NC(=O)CC2CC2)[C@H](CO)O1)NCc1ccc(-c2ccccc2)cc1 | 36.4%
O=C(Nc1ccccc1)N1CCCCN2[C@H](CO)[C@@H](c3ccc(C#Cc4ccccn4)cc3)[C@H]2C1 | 108% (active)
O=S(=O)(c1ccc(F)cc1)N1CCCCN2[C@H](C1)[C@H](c1ccc(C3=CCCCC3)cc1)[C@@H]2CO | 99.1% (active)
COCC(=O)N1CCCCN2[C@H](CO)[C@@H](c3ccc(-c4ccc(OC)cc4)cc3)[C@@H]2C1 | 4.91%
COCC(=O)Nc1ccc2c(c1)OC[C@@H](C)N(Cc1cocn1)C[C@@H](C)[C@@H](OC)CN(C)C2=O | -2.18%
COCC(=O)Nc1ccc2c(c1)C(=O)N(C)C[C@H](OC)[C@@H](C)CN(C(=O)Cc1cccnc1)[C@@H](C)CO2 | -9.25%
O=C(c1cccc(F)c1)N1CCCCN2[C@H](CO)[C@H](c3ccc(C#CC4(O)CCCC4)cc3)[C@H]2C1 | 88.1%
CCCNC(=O)[C@@H]1[C@@H](CO)[C@@H]2Cn3c(ccc(/C=C/c4ccccc4)c3=O)[C@H]1N2CCC | 59.6%
C[C@H](CO)N1C[C@H](C)[C@@H](CN(C)S(=O)(=O)c2ccccc2)Oc2ncc(-c3ccncc3)cc2C1=O | 2.86%

SMILES | inhibition
N#C[C@H]1N[C@H](CO)[C@@H]1c1ccc(C#Cc2ccccc2F)cc1 | 24.3%
C[C@H](CO)N1C[C@H](C)[C@@H](CN(C)S(=O)(=O)c2ccccc2F)Oc2ncc(C#Cc3ccccc3F)cc2C1=O | 112% (active)
Cc1cc(C(=O)Nc2ccc3c(c2)C(=O)N(C)[C@@H]2CC[C@H](CC(=O)NC4CCCC4)O[C@@H]2CO3)no1 | -62.2%
CCCNC(=O)Nc1ccc2c(c1)OC[C@@H](C)N(C(=O)c1ccccc1F)C[C@H](C)[C@@H](OC)CN(C)C2=O | 52.3%
CCC(=O)N1C[C@H](C)[C@H](OC)CN(C)C(=O)c2ccc(NC(=O)Nc3cccc(F)c3)cc2OC[C@@H]1C | 24.9%
O=C(Nc1ccc(F)cc1)N[C@@H]1CC[C@H](CC(=O)N2CCCCC2)O[C@H]1CO | -3.48%
O=S(=O)(c1ccccc1)N1CC[C@@H]2[C@H]1c1cc(C#Cc3cccc(F)c3)ccc1N[C@@H]2CO | 102% (active)
C[C@@H]1CN([C@H](C)CO)C(=O)c2cc(/C=C/c3ccccc3)cnc2O[C@@H]1CN(C)Cc1ccncc1 | 96.3% (active)
O=C(C[C@H]1CC[C@H]2[C@@H](COC[C@H](O)CN2Cc2ccncc2)O1)NCC1CC1 | 8.17%
C[C@@H]1CCCCO[C@@H](CN(C)Cc2ccc(C(=O)O)cc2)[C@H](C)CN([C@H](C)CO)C(=O)c2cc(NS(=O)(=O)c3cccs3)ccc2O1 | -101%
CCNC(=O)Nc1ccc2c(c1)C(=O)N(C)[C@H]1CC[C@H](CC(=O)NCC3CCCCC3)O[C@@H]1CO2 | 25.8%
C[C@@H]1CN([C@@H](C)CO)S(=O)(=O)c2ccc(C#CC3CCCC3)cc2O[C@H]1CN(C)S(C)(=O)=O | -41.8%
COc1ccc(C#Cc2ccc([C@H]3[C@@H](CO)N4CCCCN(S(=O)(=O)c5cn(C)cn5)C[C@H]34)cc2)cc1 | 50.5%
CO[C@H](C(=O)N(C)C[C@@H]1OCc2ccccc2-c2c(n(C)c3ccccc23)C(=O)N([C@@H](C)CO)C[C@H]1C)c1ccccc1 | -13.2%
C[C@@H]1CN([C@H](C)CO)C(=O)Cc2cc(NC(=O)Cc3ccccc3)ccc2O[C@H]1CN(C)Cc1ccc(Oc2ccccc2)cc1 | 99.8% (active)
CCc1cnc(N2[C@H](C#N)[C@H](c3ccc(C4=CCCC4)cc3)[C@@H]2CO)s1 | 101% (active)
O=C(C[C@@H]1C[C@H]2c3cc(NC(=O)C4CCOCC4)ccc3O[C@H]2[C@H](CO)O1)NCc1ccc2c(c1)OCO2 | 40.2%
COc1ccccc1C#Cc1ccc([C@@H]2[C@@H](CO)N3CCCCN(S(C)(=O)=O)C[C@@H]23)cc1 | 77.3%
C[C@H]1CN([C@@H](C)CO)C(=O)c2cc(-c3ccccc3)cnc2O[C@H]1CN(C)C(=O)C1CCOCC1 | 60.3%
CC=Cc1ccc2n(c1=O)C[C@@H]1[C@@H](CO)[C@H](C(=O)NCC3CC3)[C@H]2N1C(=O)c1ccccc1 (mixture of isomers) | 35.2%
C[C@@H]1CN([C@H](C)CO)C(=O)c2cc(NC(=O)CCCN(C)C)ccc2O[C@@H](C)CCCCO[C@@H]1CN(C)Cc1ccncc1 | 14.7%
C[C@@H]1CN([C@H](C)CO)C(=O)c2cc(-c3ccccc3)cnc2O[C@H]1CN(C)C(=O)Nc1ccccc1 | -81.2%
